Screen size: about 1,300 compounds; about 930 (72%) were called active.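 Rule for the calls: active = fitted curve reaches 40% activation signal increase at or below the top valid tested concentration in every replicate test; inconclusive = replicate tests disagree in their calls; inactive = all replicate tests inactive, including effects opposite the expected signal rise.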 The set was probably picked from earlier hits. Only a sample is shown. Results with a measured potency or affinity are listed apart.
Experiment: suppression of miR-122 activity, Renilla luciferase sensor – cell-based, Huh7 psiCHECK-miR122, cherry-pick, dose response (AID 652053)
Conditions: Huh7 psiCHECK-miR122 Renilla luciferase reporter, 48 h; series mostly up to 35 µM

outcome, inactive:
CCC(C)(C)n1nnnc1C(c1ccc(C)cc1)N1CCC(C)CC1 (stereo unspecified)
C[C@H](CO)N1C[C@H](C)[C@H](CN(C)C(=O)Nc2cccc3ccccc23)Oc2ccc(NC(=O)Nc3cccc4ccccc34)cc2CC1=O
C[C@H](CO)N1C[C@H](C)[C@H](CN(C)C(=O)Nc2cccc3ccccc23)Oc2ccc(NC(=O)Nc3ccc(C(F)(F)F)cc3)cc2CC1=O
C[C@@H]1CN([C@H](C)CO)C(=O)Cc2cc(NC(=O)Nc3cccc4ccccc34)ccc2O[C@H]1CN(C)C(=O)Nc1cccc2ccccc12
C[C@H]1CN([C@@H](C)CO)C(=O)Cc2cc(NC(=O)Nc3ccc(C(F)(F)F)cc3)ccc2O[C@@H]1CN(C)C(=O)Nc1cccc2ccccc12
C[C@@H]1CN([C@@H](C)CO)C(=O)Cc2cc(NC(=O)Nc3ccc(C(F)(F)F)cc3)ccc2O[C@H]1CN(C)C(=O)Nc1cccc2ccccc12
CN(C)S(=O)(=O)c1ccc2c(c1)nc(CCC(=O)NCC1CCCCC1)n2C
O=C(COc1ccc2c(c1)C(=O)CC1(CCCCC1)O2)NCc1ccccc1
CC1(C)N([O-])C(c2cccs2)=C[N+]1=O
C[C@H]1CN([C@@H](C)CO)C(=O)Cc2cc(NC(=O)Nc3cccc4ccccc34)ccc2O[C@H]1CN(C)C(=O)NC1CCCCC1
C[C@@H]1CN([C@H](C)CO)S(=O)(=O)c2ccc(C3=CCCCC3)cc2O[C@@H]1CN(C)Cc1ccccc1
C[C@@H]1CN([C@H](C)CO)S(=O)(=O)c2ccc(-c3ccccc3)cc2O[C@H]1CN(C)C(=O)C1CCCCC1
COC(=O)C[C@H]1CC[C@@H]2[C@H](COc3ccc(NS(=O)(=O)c4ccc(C)cc4)cc3C(=O)N2C)O1
O=C(c1ccccc1F)N1C[C@@H]2[C@H](c3ccccc31)[C@@H](CO)N2C(=O)c1ccc(F)cc1
O=C(c1ccccc1F)N1C[C@H]2[C@@H](c3ccccc31)[C@H](CO)N2C(=O)c1cccnc1
O=C(c1ccccc1F)N1C[C@H]2[C@@H](c3ccccc31)[C@H](CO)N2C(=O)c1ccc(F)cc1
COc1ccc(N2C(=O)c3cccc4c(N(C)CCO)ccc(c34)C2=O)cc1
O=C(C[C@H]1CC[C@H]2[C@@H](COC[C@H](O)CN2C(=O)Nc2cccc(F)c2)O1)NCc1ccccc1F
C[C@H](CO)N1C[C@H](C)[C@@H](CN(C)C(=O)Nc2cccc3ccccc23)Oc2c(NC(=O)C3CCOCC3)cccc2C1=O
C[C@H](CO)N1C[C@H](C)[C@@H](CN(C)Cc2ccc(C(=O)O)cc2)Oc2c(NC(=O)C3CCOCC3)cccc2C1=O
COC(=O)c1ccc(Cl)c(NC(C)=O)c1
COc1ccccc1CNC(=O)C[C@@H]1CC[C@@H]2[C@@H](COc3ccc(NC(C)=O)cc3C(=O)N2C)O1
Cc1ccc(NC(=O)[C@@H]2CCCN2S(=O)(=O)c2ccccc2F)cc1S(=O)(=O)N1CCOCC1
C[C@@H]1CN([C@H](C)CO)C(=O)Cc2cc(NC(=O)Nc3cccc4ccccc34)ccc2O[C@H]1CN(C)C(=O)NC1CCCCC1
Cc1cccc(OCCCC(=O)Nc2ccc(Cl)c(S(=O)(=O)N3CCOCC3)c2)c1
COC(=O)c1cc(Br)ccc1NC(=O)Nc1ccccc1
COc1ccc2c(c1)C(C)=CC(C)(C)N2S(=O)(=O)c1ccc(Br)cc1
CC(C)NC(=O)N(C)C[C@@H]1Oc2ccc(N(C)C)cc2CC(=O)N([C@H](C)CO)C[C@@H]1C
C[C@H](CO)N1C[C@H](C)[C@H](CN(C)S(=O)(=O)c2ccc(Cl)cc2)Oc2ccc(N(C)C)cc2CC1=O
C[C@H](CO)N1C[C@H](C)[C@H](CN(C)CC2CC2)Oc2ccc(N(C)C)cc2CC1=O
C[C@H](CO)N1C[C@H](C)[C@H](CN(C)S(C)(=O)=O)Oc2ccc(N(C)C)cc2CC1=O
CCCOC(=O)c1[nH]c2c(c1C)C(=O)CC(c1cccs1)C2 (stereo unspecified)
Clc1ccc(CNc2nc(N3CCOCC3)nc(N3CCOCC3)n2)cc1
CCn1c(SCC(=O)Nc2ccc(N3CCOCC3)cc2)nnc1-c1ccc(OC)cc1
CC(C)N1C(=O)CC(Nc2ccc(N3CCOCC3)cc2)C1=O (stereo unspecified)
COCCNC(=O)C[C@@H]1CC[C@H]2[C@@H](COc3ccc(NC(C)=O)cc3C(=O)N2C)O1
CCCNC(=O)C[C@@H]1CC[C@@H]2[C@H](COc3ccc(NC(=O)Nc4c(C)noc4C)cc3C(=O)N2C)O1
COc1ccccc1CNC(=O)C[C@@H]1CC[C@H]2[C@@H](COc3ccc(NC(=O)Nc4ccc(F)c(F)c4)cc3C(=O)N2C)O1
COc1ccccc1CNC(=O)C[C@H]1CC[C@H]2[C@H](COc3ccc(NC(=O)Nc4ccc(F)c(F)c4)cc3C(=O)N2C)O1
CC(C)C(=O)Nc1ccc2c(c1)C(=O)N(C)[C@H]1CC[C@@H](CC(=O)NCC3CC3)O[C@@H]1CO2
COCC(=O)Nc1ccc2c(c1)C(=O)N(C)[C@H]1CC[C@@H](CC(=O)O)O[C@H]1CO2
COc1ccccc1CNC(=O)C[C@@H]1CC[C@H]2[C@H](COc3ccc(NC(=O)Nc4ccc(F)c(F)c4)cc3C(=O)N2C)O1
Cc1nc(Nc2nc(CSc3nc4ccccc4[nH]3)cc(=O)[nH]2)nc2ccccc12
Cc1ccc2c(C)nc(Nc3nc(CSc4nc5ccccc5[nH]4)cc(=O)[nH]3)nc2c1
NC(=O)c1ccc(-n2nnnc2SCC(=O)c2ccc(O)c(O)c2)cc1
Cc1ccc(-n2nnnc2SCC(=O)N2c3ccccc3NC(=O)C2(C)C)cc1
O=C(C[C@H]1CC[C@@H]2[C@H](COC[C@H](O)CN2C(=O)C2CCCC2)O1)NCc1ccncc1
N#Cc1cnn2c1nc(N1CCCCC1)c1ccccc12
CCCCn1c(SCC(=O)Nc2nnc(CC)s2)nc2c1c(=O)n(C)c(=O)n2C
CC(C)Cc1nnc(NC(=O)Cc2ccccc2[N+](=O)[O-])s1
COc1ccccc1C(=O)Nc1ccc2c(c1)C(=O)N(C)[C@@H]1CC[C@H](CC(=O)NCc3ccc(Cl)c(Cl)c3)O[C@H]1CO2
COc1ccccc1C(=O)Nc1ccc2c(c1)C(=O)N(C)[C@@H]1CC[C@H](CC(=O)NCc3ccc(Cl)c(Cl)c3)O[C@@H]1CO2
COc1ccccc1CNC(=O)C[C@@H]1CC[C@@H]2[C@@H](COc3ccc(NC(=O)Nc4ccc(F)c(F)c4)cc3C(=O)N2C)O1
COc1ccccc1C(=O)Nc1ccc2c(c1)C(=O)N(C)[C@@H]1CC[C@@H](CC(=O)NCc3ccc(Cl)c(Cl)c3)O[C@H]1CO2
COc1ccccc1C(=O)Nc1ccc2c(c1)C(=O)N(C)[C@@H]1CC[C@@H](CC(=O)NCc3ccc(Cl)c(Cl)c3)O[C@@H]1CO2
COc1ccccc1CNC(=O)C[C@@H]1CC[C@@H]2[C@H](COc3ccc(NC(=O)Nc4ccc(F)c(F)c4)cc3C(=O)N2C)O1
O=C(c1ccccc1F)N1C[C@H]2[C@@H](c3ccccc31)[C@@H](CO)N2Cc1ccc2c(c1)OCO2
CCOc1ccc(Cl)cc1S(=O)(=O)n1cnc2cc(C)c(C)cc21
Cc1ccc(-n2nnc(-c3nccs3)n2)cc1
CCOc1ccc(CSC2=NCCN2)cc1Cl
CCCNC(=O)C[C@@H]1CC[C@H]2[C@H](COc3ccc(NC(=O)Cc4cccs4)cc3C(=O)N2C)O1
CCc1cccc(CC)c1NC(=O)COC(=O)C1(c2ccc(Cl)cc2)CCCC1
COc1ccc(OC)c(S(=O)(=O)N2CCNCC2)c1
Cn1nc(CC(=O)N2CCN(c3ccccc3)CC2)c2ccccc2c1=O
COc1cccc(C(=O)N2C[C@@H]3[C@H](c4ccccc42)[C@H](CO)N3C(=O)c2ccc(F)cc2)c1
COc1cccc(C(=O)N2C[C@@H]3[C@H](c4ccccc42)[C@@H](CO)N3C(=O)c2ccc(F)cc2)c1
CC(C)NC(=S)N1CCn2c(nc3ccccc32)C1
CC(C)CC(=O)NCCCN1CCN(CCCNC(=O)CC(C)C)CC1
CCOC(=O)c1ccc(-n2ccnc2)c(NC(=O)c2cccc(Br)c2)c1
Cn1cnc(S(=O)(=O)N2C[C@@H](O)COC[C@H]3O[C@@H](CC(=O)NC4CCCC4)CC[C@@H]32)c1
CCOC(=O)CN1C(=O)C(C)(C)Oc2ccc(C(=O)Nc3ccccc3)cc21
CC(=O)N1[C@H](CNC(=O)C2CC2)[C@@H](c2ccc(-c3ccccc3)cc2)[C@@H]1CO
Cc1cc(C)c2nc(Nc3nc(CSc4nc5ccccc5[nH]4)cc(=O)[nH]3)nc(C)c2c1
O=C(C1CCN(Cc2ccc(F)cc2)CC1)N1CCN(C/C=C/c2ccccc2)CC1
CC(=O)N1CCc2cc(S(=O)(=O)NCCCN3CCN(Cc4ccccc4)CC3)ccc21
COc1ccc(-c2cc(NC(C)=O)c3ncc(-c4cc(OC)c(OC)c(OC)c4)n3c2)cn1
N#C/C(=N\Nc1ccc(S(=O)(=O)N2CCCCC2)cc1)C(N)=S
Cc1ccc(NC(=O)c2ccc(S(=O)(=O)N3CCOCC3)cc2)nc1
COc1cc(S(=O)(=O)N2CCOCC2)ccc1NC(=O)CSc1n[nH]c(=O)[nH]c1=O
C[C@H](CO)N1C[C@H](C)[C@H](CN(C)Cc2ccc(C(F)(F)F)cc2)Oc2ccc(N(C)C)cc2CC1=O
C[C@H](CO)N1C[C@H](C)[C@H](CN(C)Cc2ccc3c(c2)OCO3)Oc2ccc(N(C)C)cc2CC1=O
